Test results taken from the supplement of paper PMC11417369.
In all, about 25,000 sequences were measured (“ln(normalized median fluorescence intensity)”: median about 9.7, highest 2% from about 11 on). Only a selection was taken, and the highest values are over-represented in it overall.

tested on: PfAP2-HC AP2 domain (GST-tagged); assay: gcPBM binding intensity (ln(normalized median fluorescence intensity)); higher = stronger DNA binding
Summary of the method: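 An Agilent 4 × 180k array carrying primer-extended double-stranded 36-bp intergenic genomic probes and negative controls received GST-tagged P. falciparum DNA-binding domains expressed in E. coli, about 25 μg on average, for 1 h. The binding buffer contained 1× PBS, 1% milk, 0.2 mg/ml BSA, 0.5% salmon testes DNA and 0.03% Triton X-100. Binding intensity is the top Masliner-normalised natural-log median intensity across replicate spots of either probe orientation, read after Alexa488 anti-GST antibody staining and a 488 nm scan.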

Sequence	gcPBM binding intensity (ln)
AAAAAAAAAAAAAACACACATACACGCCCACCCATA [CACACA_site3391]	10.4
ATATATATGTATATAACATGCAACATTTAATAATAA [TGCATGCA_site1018]	9.85
ATTTGAAATGCATGAACACACACAGCTATAAATGCA [CACACA_site8229]	9.82
ATAAATATATTTCACGCACACACACCCCAAATAAAT [CACACA_site9272]	10.4
ACCCATAAAAAGGATACACACACACCCACCCATATA [CACACA_site8205]	10.6
GTAAAAAAAGAGCACACACACAAAAACACCCACAAA [CACACA_site1292]	10.9
CCCCCCCACGGACACACACACATACATACCACATAT [CACACA_site5303]	11.3
AATGGCAAAATAGGCACACACACATATACAGATATA [CACACA_site4726]	10.6
AAAAAAAATATATATGCACACACAAAAAAACAAATT [CACACA_site8349]	10.2
AAAAATAAAGGGTGTGCACACAAAAATATATATATA [CACACA_site1727]	11
TTATATATTTTTAGGTGTACTTTTTTTTTTTTTTTT [XGTACX_site8164]	9.54
ATATCTAAATATATTACACACAGATATCTTCCTATA [CACACA_site3701]	9.87
ACGTACTGCCCTAAAGTGCATATATAATATAAACGA [GTGCAC_site9911]	9.52
TTTAATAATATAATGTGTACTTAAAAATTTATATAT [XGTACX_site5821]	9.44
AAAAAAAAAAAAGAAACACACACATATATATATATA [CACACA_site8525]	10.7
AACGCACGAGGACACACACACATATTTATATTTATA [CACACA_site6608]	11.4
TTAATTACATGTAATTGTACTTAATTATAAGACATT [XGTACX_site464]	9.52
TGTCATGATACATACACACACATACCCATACCCATA [CACACA_site5211]	10.6
CATAAAATATAAAACACACACACATATATTTATATA [CACACA_site6247]	10.5
TATTCCCCCAAACACACACACACACCCACATACCAC [CACACA_site2304]	10.7
TATGTGTATTTATTTGCATGTTGGTTGTATTTTTTC [TGCATGCA_site479]	10.4

Sequence	gcPBM binding intensity (ln)
TAAATATAAAAATGCACACACACAAAAAAAAAAAAA [CACACA_site895]	11.4
ATTATTTTGTTTATTACATGCAGGTGTATATTACAG [TGCATGCA_site723]	9.59
AAAAAAACATGAAACACACACAAATATTTATTTATA [CACACA_site6967]	10.2
TATTTCATAATAAATTGTACGCGTAGAAAACCATGA [XGTACX_site7506]	9.99
CATTATAAGAAACACACACACATATATATATATATA [CACACA_site1051]	10.1
ATATAGTATAATAAAAGTACATTTTGATTTTTTCTC [XGTACX_site1797]	9.61
AAAAAAAACAGACACACACACATACAAAATATATAT [CACACA_site1449]	10.7
TAACTTTTTTTTTTTTTTTTTTAACTTTTATGTAAT [GTGCAC_negctrl_site156]	9.45
CACACGCACGAACACACACACACACGCGCACATATA [CACACA_site6304]	11
TCTTACAAAAAACAAACAGAGAAAAATATAAGGAAA [XGTACX_negctrl_site520]	9.61
TTTATTTTGTTTTCTTGTACATAAATAATTACATAT [XGTACX_site4227]	9.86
TATATTTTTATAATAACACACGATATATGTTTAGGA [CACACA_site1283]	9.63
AAGGATATAAAAAAACGTACGTACGATAATATAATT [XGTACX_site1292]	9.86
TTTTTTTTTTTTCTGTGTACATATATAATATATATA [XGTACX_site1592]	9.7
AAATCATGTTGAAGGGGTACAAAATATGTAATGTTG [XGTACX_site6222]	9.82
AACAAAAAAACAAACACACACACACCCATATATATA [CACACA_site3652]	10.6
TAAATAAAAAAACACACACACATATATATATATATA [CACACA_site2269]	11.4
AAAAAAAAAAAAAACACACACACACGCAAATACATA [CACACA_site6474]	11.4
TCATAAAGAACAAAGTGTACCTATATATTACATACA [XGTACX_site7595]	9.59
GATATATATTAATATACACACACACCGATATATATA [CACACA_site8462]	10.2
AATGAACTCACGAGCACACACACACCGATATATATA [CACACA_site4710]	11

Sequence	gcPBM binding intensity (ln)
ATTATAACCATATACACACCCATATAAATAAATATA [CACACA_site6926]	10.5
GATAAATTAAGACACACACACATATATTTATTTATA [CACACA_site7789]	11.2
AAAAAAAATATAAGTGGTACTCACATAAAGACATAT [XGTACX_site3709]	9.93
AAAAAAAAAAAATATACACACACACCGACACATAAA [CACACA_site9270]	10.9
TTTTTTTTTATAGCTAAACACACATAAGAATATATG [CACACA_site8282]	9.61
AATAAACATAAATACACACACAAAAAAAAAAACATA [CACACA_site4396]	10.3
AATGATCATAAATACACACACACAAAAAAAAAAAAA [CACACA_site6072]	10.3
ATATTTATATATATATGTACATATGTGTGTTTTTAT [XGTACX_site3956]	9.91
AAAAAAAACAGACACACACACATAAATATAAATAAA [CACACA_site6214]	10.5
TATATATAGAAACACACACACACATATATATATATA [CACACA_site4116]	10.3
AAGGTGGAAACAATTACACACACACTAATAAAAAAA [CACACA_site9051]	10.8
AGAAAAGAAATTAGTTGTACTCTGATGAATTATCCT [XGTACX_site6284]	9.5
TATATATAAATAAACACACACAAATATAATAAAAAA [CACACA_site3526]	10.9
AATAGCTAGCTGTGCACACAAACATATTTTCCAAAT [CACACA_site880]	9.91
AAATGAATAAAATTTATTTATAAAAGAAAAATCACA [GTGCAC_negctrl_site225]	9.57
AATATATTTTAATACACACACACATATATATATATA [CACACA_site5969]	10.4
CAATATTTTCATAGATGTACTTTGGACTTATTATAT [XGTACX_site4849]	9.6
TTTCTTTTTTTTTTTTTTTCTTTTTTTTTTTTTTTC [CACACA_negctrl_site1025]	9.2
AATATAAATAAAAACACACACACACCCATATATATA [CACACA_site2267]	11.3
